Residue numbers refer to the chain shown, from its start.

Common to all, as to assay: protein-binding microarray (PBM); PBM: ~300 nM protein, 6 mM HEPES pH 7.8, 80 mM KCl, 0.5 mM EDTA, 0.5 mM EGTA, 6% glycerol, 35 ng/ul poly-dIdC, 1% milk, 1 h, room temperature; Ap Aiptasia and Nv Nematostella (sea anemones) / Co Capsaspora / Aq Amphimedon (sponge) / Dm Drosophila / Hu human; RHD is the Rel homology domain; high values mean tight binding
Details in all cases: dsDNA, one strand shown

For experiment [1], the target named is T1, GST-Ap-NF-kB RHD (Exaiptasia pallida (Aiptasia), UniProt A0A913YAJ5 2-422).
T1 sequence: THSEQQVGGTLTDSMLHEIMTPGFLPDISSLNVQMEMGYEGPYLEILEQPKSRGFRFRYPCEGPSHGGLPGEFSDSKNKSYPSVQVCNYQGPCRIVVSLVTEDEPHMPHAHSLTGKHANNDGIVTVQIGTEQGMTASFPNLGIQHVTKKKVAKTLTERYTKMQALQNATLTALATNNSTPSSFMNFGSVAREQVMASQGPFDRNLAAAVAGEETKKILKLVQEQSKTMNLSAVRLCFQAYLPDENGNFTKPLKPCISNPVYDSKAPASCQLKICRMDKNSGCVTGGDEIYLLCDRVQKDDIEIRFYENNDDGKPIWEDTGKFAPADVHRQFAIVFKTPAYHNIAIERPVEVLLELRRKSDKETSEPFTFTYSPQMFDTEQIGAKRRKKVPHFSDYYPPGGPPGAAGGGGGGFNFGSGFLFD

In experiment [2] the target is T2, GST-Nv-NF-kB (Cys allele) (Nematostella vectensis, UniProt E5G601 2-411).
T2 sequence: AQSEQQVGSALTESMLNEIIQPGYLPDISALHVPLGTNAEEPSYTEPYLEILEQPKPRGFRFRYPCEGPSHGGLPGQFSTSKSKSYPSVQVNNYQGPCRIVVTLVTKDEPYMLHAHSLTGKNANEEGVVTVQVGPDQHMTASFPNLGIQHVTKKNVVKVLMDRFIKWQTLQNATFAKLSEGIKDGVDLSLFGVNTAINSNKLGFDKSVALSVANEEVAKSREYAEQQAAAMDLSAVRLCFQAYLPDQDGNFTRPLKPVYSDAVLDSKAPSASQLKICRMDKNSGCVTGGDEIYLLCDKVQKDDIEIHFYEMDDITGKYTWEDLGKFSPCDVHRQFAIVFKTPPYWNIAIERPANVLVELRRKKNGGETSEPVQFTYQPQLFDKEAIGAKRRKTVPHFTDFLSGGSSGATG

The target of experiment [3] is T3, GST-Nv-NF-kB (Ser allele) (Nematostella vectensis, UniProt A7UNT2 2-411).
T3 sequence: T2 sequence with Q21R, C66S, S207N, E215Q, V217A, E225K, A268E, D399E

Experiment [4] has as its target T4, GST-Co-NF-kB (Capsaspora owczarzaki, UniProt F1ARL5 200-546).
T4 sequence: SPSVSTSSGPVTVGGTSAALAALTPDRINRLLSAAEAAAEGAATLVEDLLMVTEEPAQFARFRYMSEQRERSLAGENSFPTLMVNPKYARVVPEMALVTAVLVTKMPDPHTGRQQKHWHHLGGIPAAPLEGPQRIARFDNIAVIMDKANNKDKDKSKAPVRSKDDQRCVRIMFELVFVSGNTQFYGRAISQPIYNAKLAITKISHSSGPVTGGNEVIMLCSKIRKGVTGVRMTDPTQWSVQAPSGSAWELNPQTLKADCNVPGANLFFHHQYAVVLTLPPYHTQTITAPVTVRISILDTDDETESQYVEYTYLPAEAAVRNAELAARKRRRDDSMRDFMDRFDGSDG

For experiment [5], the target named is T5, GST-Dm-Relish (Drosophila melanogaster, UniProt Q94527 99-473).
T5 sequence: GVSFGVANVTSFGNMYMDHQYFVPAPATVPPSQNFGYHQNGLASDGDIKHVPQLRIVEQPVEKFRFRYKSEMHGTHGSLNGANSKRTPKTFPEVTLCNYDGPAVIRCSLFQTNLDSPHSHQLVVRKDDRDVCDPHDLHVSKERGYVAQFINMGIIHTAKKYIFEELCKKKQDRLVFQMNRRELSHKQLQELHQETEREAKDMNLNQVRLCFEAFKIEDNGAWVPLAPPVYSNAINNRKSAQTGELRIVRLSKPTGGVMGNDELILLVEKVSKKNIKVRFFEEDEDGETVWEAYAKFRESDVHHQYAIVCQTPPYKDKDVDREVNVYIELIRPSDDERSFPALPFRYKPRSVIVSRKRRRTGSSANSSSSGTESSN

The target of experiment [6] is T6, GST-Aq-NF-kB (Amphimedon queenslandica, UniProt A9Y5G7 2-389).
T6 sequence: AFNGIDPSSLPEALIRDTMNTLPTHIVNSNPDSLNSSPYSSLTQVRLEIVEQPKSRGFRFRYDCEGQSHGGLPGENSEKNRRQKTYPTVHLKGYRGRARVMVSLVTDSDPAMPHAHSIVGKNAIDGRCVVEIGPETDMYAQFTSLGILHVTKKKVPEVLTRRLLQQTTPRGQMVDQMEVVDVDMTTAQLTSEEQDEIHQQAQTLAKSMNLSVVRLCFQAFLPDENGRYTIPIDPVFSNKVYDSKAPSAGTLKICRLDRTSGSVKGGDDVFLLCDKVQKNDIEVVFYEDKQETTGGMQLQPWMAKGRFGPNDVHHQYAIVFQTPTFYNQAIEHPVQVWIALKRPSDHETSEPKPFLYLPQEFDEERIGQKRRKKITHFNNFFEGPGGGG

Experiment [7] addresses GST-Hu-p50 (Homo sapiens, UniProt P19838 7-356).

Chain of GST-Hu-p50 (P19838 7-356): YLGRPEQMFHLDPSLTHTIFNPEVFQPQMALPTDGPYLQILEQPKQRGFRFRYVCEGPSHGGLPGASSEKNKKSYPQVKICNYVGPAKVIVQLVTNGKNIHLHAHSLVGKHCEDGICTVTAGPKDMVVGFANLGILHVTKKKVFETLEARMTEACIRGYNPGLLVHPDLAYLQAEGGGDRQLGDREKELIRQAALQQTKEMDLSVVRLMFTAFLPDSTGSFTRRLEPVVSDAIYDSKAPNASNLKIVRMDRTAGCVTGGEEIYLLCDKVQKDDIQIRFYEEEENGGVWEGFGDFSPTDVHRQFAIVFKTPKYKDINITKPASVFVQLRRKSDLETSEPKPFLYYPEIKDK

For “CCGATTAACATCAGGGAATTTTATGATGTTAATCGGGTCTTGATTCGCTTGACGCTGCTG”, the binding signal came out at 6.12 z-score in experiment [1]; 9.33 z-score in experiment [2]; 8.44 z-score in experiment [3]; 4.82 z-score in experiment [4]; 6.83 z-score in experiment [5]; 8.16 z-score in experiment [6]. The sequence also had a binding signal in experiment [7] of 6.55 z-score.
As for “CCGATTAACATCAAAAAACCCCCTGATGTTAATCGGGTCTTGATTCGCTTGACGCTGCTG”, the binding signal in experiment [1] worked out at 12.1 z-score; in experiment [2], 11.4 z-score; in experiment [3], 12.1 z-score; in experiment [4], 5.28 z-score; in experiment [5] it was 11.4 z-score; in experiment [6], 9.82 z-score. The sequence also came in with a binding signal in experiment [7] of 8.38 z-score.
With “CCGATTAACATCAGGGGAACACCTGATGTTAATCGGGTCTTGATTCGCTTGACGCTGCTG”, the binding signal in experiment [1] is 6.84 z-score; in experiment [2] it was 6.62 z-score; in experiment [3], 6.14 z-score; in experiment [4], 5.77 z-score; in experiment [5], 9.19 z-score; in experiment [6], 7.92 z-score. This sequence had a binding signal in experiment [7] of 4.87 z-score.
Regarding “CCGATTAACATCAGGGGATGTTATGATGTTAATCGGGTCTTGATTCGCTTGACGCTGCTG”, the binding signal was 5.57 z-score in experiment [1]; 6.43 z-score in experiment [2]; 7.06 z-score in experiment [3]; 3.17 z-score in experiment [4]; 5.86 z-score in experiment [5]; 5.53 z-score in experiment [6]. The sequence also displayed a binding signal in experiment [7] of 5.29 z-score.
Turning to “CCGATTAACATCAAGACTCCCCCTGATGTTAATCGGGTCTTGATTCGCTTGACGCTGCTG”, the binding signal in experiment [1] was 6.35 z-score; in experiment [2], 5.25 z-score; in experiment [3], 5.92 z-score; in experiment [4], 5.87 z-score; in experiment [5], 4.5 z-score; in experiment [6], 5.15 z-score. The same sequence showed a binding signal in experiment [7] of 5.69 z-score.
For the sequence “CCGATTAACATCACGGGGTTTCCTGATGTTAATCGGGTCTTGATTCGCTTGACGCTGCTG”, the binding signal worked out at 6.06 z-score in experiment [1]; 4.79 z-score in experiment [2]; 2.69 z-score in experiment [3]; 2.61 z-score in experiment [4]; 7.75 z-score in experiment [5]; 5.93 z-score in experiment [6]. In experiment [7], this sequence came in with a binding signal of 4.42 z-score.
“CCGATTAACATCAAAAACTCCCTTGATGTTAATCGGGTCTTGATTCGCTTGACGCTGCTG”: the binding signal in experiment [1] is 5.39 z-score; in experiment [2], 7.94 z-score; in experiment [3], 7 z-score; in experiment [4], 1.96 z-score; in experiment [5], 6.3 z-score; in experiment [6], 7.5 z-score. Also, the binding signal in experiment [7] is 5.92 z-score.
Turning to “CCGATTAACATCAAATCTTCCCCTGATGTTAATCGGGTCTTGATTCGCTTGACGCTGCTG”, the binding signal in experiment [1] amounted to 6.29 z-score; in experiment [2], 8.14 z-score; in experiment [3], 10.4 z-score; in experiment [4] it was 9.84 z-score; in experiment [5] it was 4.74 z-score; in experiment [6], 6.11 z-score. Also, the binding signal in experiment [7] was found to be 6.14 z-score.
Consider “CCGATTAACATCAATAACCCCCATGATGTTAATCGGGTCTTGATTCGCTTGACGCTGCTG”, for which the binding signal in experiment [1] is 5.5 z-score; in experiment [2], 4.47 z-score; in experiment [3], 4.38 z-score; in experiment [4], 2.27 z-score; in experiment [5], 5.69 z-score; in experiment [6] it was 4.84 z-score. In addition, the binding signal in experiment [7] is 5.31 z-score.
As to “CCGATTAACATCAGGACCCCCCCTGATGTTAATCGGGTCTTGATTCGCTTGACGCTGCTG”, the binding signal stood at 7.35 z-score in experiment [1]; 4.56 z-score in experiment [2]; 3.23 z-score in experiment [3]; 2.94 z-score in experiment [4]; 6.37 z-score in experiment [5]; 7.44 z-score in experiment [6]. For the same sequence, in experiment [7], the binding signal worked out at 4.44 z-score.
In the case of “CCGATTAACATCAGGGGTTCCCATGATGTTAATCGGGTCTTGATTCGCTTGACGCTGCTG”, the binding signal in experiment [1] was 4.04 z-score; in experiment [2], 2.36 z-score; in experiment [3], 1.37 z-score; in experiment [4], 1.64 z-score; in experiment [5], 10 z-score; in experiment [6], 4.49 z-score. Moreover, the binding signal in experiment [7] was determined as 2.64 z-score.
“CCGATTAACATCAGGGGAAGTCATGATGTTAATCGGGTCTTGATTCGCTTGACGCTGCTG”: the binding signal in experiment [1] was determined as 5.98 z-score; in experiment [2] it was 7.2 z-score; in experiment [3], 7.6 z-score; in experiment [4], 4.69 z-score; in experiment [5], 6.43 z-score; in experiment [6], 6.01 z-score. Besides, the binding signal in experiment [7] is 5.27 z-score.

For the origin of these results see PMC5700166.
